Compound activity as filed in PubChem BioAssay.
IL-1B inflam inh – qHTS for Inhibitors of Inflammasome Signaling: IL-1-beta AlphaLISA Primary Screen | THP-1 LPS/ATP IL-1B secretion, AlphaLISA, 16 h; stronger effect = lower value | 360,000 tested, 4.7% active | activity change, % at 57.5 µM; in the data active = activity change below about -50%; inconclusive = mostly about -30% to -49%
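Secreted IL-1B measured by AlphaLISA bead assay after 16 h compound exposure of THP-1 cells; compounds (final up to 57.5 uM) added 1 h before LPS (250 ng/mL) and ATP (1.25 mM) stimulation; lower signal means less secretion.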
CtBP-E1A inh – qHTS Assay for Inhibitors of the CtBP/E1A Interaction. 340,000 tested, 0.49% active. AlphaScreen GST-E1A/His-CtBP binding, 1536-well; stronger effect = lower value. CtBP / adenovirus E1A interaction (AlphaScreen). activity change, % (test concentration not listed); in the data active = activity change below about -65%; inconclusive = mostly about -30% to -63%
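Protein mix (5X: 125 nM each GST-E1A, His-CtBP) was incubated with pinned compound 2 h at 37 deg C in dark, in 50 mM Tris pH 8.0 buffer with 300 mM NaCl. Glutathione donor and nickel acceptor beads followed; AlphaScreen signal read after 1 h.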
TDP1 cell noCPT – qHTS for Inhibitors of human tyrosyl-DNA phosphodiesterase 1 (TDP1): qHTS in cells in absence of CPT. DT40 Tdp1-/- hTDP1 cells, no CPT, ATP luminescence, 48 h. Potency, µM (series often up to 46.2 µM), for the others: top-dose activity change, negative = growth inhibition, usual class: inhibitors. 420,000 tested, 15% active. AID 686978, 2013; also: potency is read from the fitted curve at half-maximal effect; nearly all actives have a fitted effect of over 55% in size
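DT40 Tdp1-/-;hTDP1 cells, no CPT (DMSO vehicle only), 400 cells/well; compounds pin-transferred; ≥48 hr, 37 °C; CellTiter-Glo 30 min RT dark, luminescence read.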
Six1-Eya2 inh – qHTS Assay for Inhibitors of the Six1/Eya2 Interaction. Homeobox protein SIX1 (Homo sapiens) + Protein phosphatase EYA2 (Homo sapiens), …. 360,000 tested, 0.56% active. activity change, % (concentration not given with the values). AlphaScreen GST-Six1/His-Eya2 binding, biochemical; stronger effect = lower value; in the data active = activity change below about -65%; inconclusive = mostly about -30% to -63%
Target sequence (O00167 whole entry, looked up): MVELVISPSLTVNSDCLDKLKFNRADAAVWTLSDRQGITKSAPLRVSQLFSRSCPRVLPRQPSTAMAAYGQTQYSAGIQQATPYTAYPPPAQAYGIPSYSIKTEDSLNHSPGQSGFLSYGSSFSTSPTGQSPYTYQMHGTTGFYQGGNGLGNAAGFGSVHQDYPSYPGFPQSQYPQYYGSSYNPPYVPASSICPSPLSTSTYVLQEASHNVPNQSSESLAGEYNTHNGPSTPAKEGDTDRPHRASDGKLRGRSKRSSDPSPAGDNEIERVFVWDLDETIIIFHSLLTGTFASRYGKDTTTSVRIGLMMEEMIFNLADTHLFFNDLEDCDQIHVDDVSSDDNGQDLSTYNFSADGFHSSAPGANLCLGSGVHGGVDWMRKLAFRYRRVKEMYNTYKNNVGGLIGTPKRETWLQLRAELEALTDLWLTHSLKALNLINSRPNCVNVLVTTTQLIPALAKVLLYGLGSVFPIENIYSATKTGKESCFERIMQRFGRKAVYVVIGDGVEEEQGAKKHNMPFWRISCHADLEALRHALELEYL
Target sequence (Q15475 whole entry, looked up): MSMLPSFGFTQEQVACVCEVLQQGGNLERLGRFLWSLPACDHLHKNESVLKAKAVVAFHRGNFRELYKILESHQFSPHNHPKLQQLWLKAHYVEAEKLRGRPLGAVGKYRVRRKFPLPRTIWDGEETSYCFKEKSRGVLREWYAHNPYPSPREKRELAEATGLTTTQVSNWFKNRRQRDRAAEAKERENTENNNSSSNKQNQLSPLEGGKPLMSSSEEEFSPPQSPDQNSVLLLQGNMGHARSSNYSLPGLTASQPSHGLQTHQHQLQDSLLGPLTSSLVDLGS
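Compounds are tested against tagged Six1 and Eya2 proteins bridged by glutathione donor and nickel acceptor beads; after a one-hour incubation at 37 °C without light, AlphaScreen emission is recorded.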
DT40 TDP1 CPT – qHTS for Inhibitors of human tyrosyl-DNA phosphodiesterase 1 (TDP1): qHTS in cells in presence of CPT | chicken DT40 Tdp1-/-;hTDP1 cells + 20 nM CPT, ATP luminescence, 48 h | Potency, µM (doses to about 46.2 µM), for inactives: at the highest dose activity change, negative = growth inhibition, usual class: inhibitors | 420,000 tested, 12% active; also: potency is read from the fitted curve at half-maximal effect; nearly all actives have a fitted effect of over 55% in size
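Cell growth measured by CellTiter-Glo luminescence after a minimum 48 h, 37 C compound exposure with 20 nM CPT in Tdp1-knockout DT40 cells stably expressing hTDP1, seeded 400/well; qHTS titration format.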
TDP1 block – qHTS Assay for Inhibitors of Tyrosyl-DNA Phosphodiesterase (TDP1); Tyrosyl-DNA phosphodiesterase 1 (Homo sapiens), Q9NUW8; recombinant TDP1, AlphaScreen DNA substrate cleavage; Potency, µM (highest dose often 130 µM), for inactives: at the top dose activity change, negative = inhibition, actives largely listed as inhibitors; 350,000 tested, 0.28% active; AID 485290, 2010; also: potency is read from the fitted curve at half-maximal effect; nearly all actives have a fitted effect of over 40% in size
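Steps: enzyme plus compound, 15 min RT; add biotin/phosphotyrosine-FITC oligonucleotide (15 nM final), react 5 min; add donor/acceptor beads (10 ug/ml final), 10 min; read AlphaScreen. Tdp1 at 1 nM final.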
The depositor's hits bear a star; ? = inconclusive; · = no result given; ! = not active in a repeat; [ ] = another dose, or the depositor's remark. In the library only some 18% were active in any assay of this set; here they are far more common. Unless noted, calls follow the shape of the dose curve; as a rule, active = well fitted curve in the direction sought with a large enough effect; inconclusive = small, poorly fitted or top-dose-only effect, or another doubt; inactive = no such curve, though single readings can be large; an effect the other way counts as inactive or inconclusive. % is scaled to controls: 0 for no effect and ±100 for the full control effect.

SMILES | IL-1B inflam inh | CtBP-E1A inh | TDP1 cell noCPT | Six1-Eya2 inh | DT40 TDP1 CPT | TDP1 block
O=C(Nc1ncc(C(F)(F)F)cc1Cl)c1ccc(S(=O)(=O)N2CCOCC2)cc1 | -14 | 10 | -4% | 4 | -22% | 0%
O=C(COc1ccccc1[N+](=O)[O-])Nc1ccc(CN2CCOCC2)cc1 | 19 | 2 | -27% | -3 | -5% | 5%
CCOc1ccc(CNC(=O)Cn2ccc3cc(S(=O)(=O)N4CCCCCC4)ccc32)cc1 | ? | · | 26µM* | 2 | 16µM* | 5%
O=S(=O)(c1ccccc1)c1cnn(-c2ccccc2)c1-c1ccc(F)cc1 | -3 | 7 | -2% | -1 | -16% | 0%
COc1cccc(NC(=O)CCc2nnc3n(Cc4ccccc4Cl)c(=O)c4ccccc4n23)c1 | · | · | ? | · | 16µM* | -4%
CCCN(CCC)CCCNC(=O)Cn1ncc2c3ccccc3n(Cc3ccc(F)cc3)c2c1=O | · | · | 21µM* | · | 18µM* | 0%
CCCCCCC(=O)N(O)C1CC(=O)N(c2ccc(Br)cc2)C1=O (stereo not given) | -82* | -3 | 18µM* | -1 | 21µM* | 8%
O=C(NC(=S)Nc1ccc(Oc2ccccc2)cc1)c1ccc(Cl)cc1 | -54* | -4 | 23µM* | -14 | ? | 8%
COc1ccc(NC2CCCN(C(=O)c3oc(C)cc3C)C2)cc1OC (stereo not given) | 0 | -4 | -17% | -1 | -27% | 6%
CC(C)Cn1cc(NC(=O)NCc2cccc(Cl)c2)c2ccccc2c1=O | · | · | ? | · | 26µM* | 0%
CC1CCCCN1S(=O)(=O)c1ccc2[nH]c(=O)cc(C(=O)NCCCN3CCCCCC3)c2c1 (stereo not given) | -8 | -8 | 10% | -17 | 0% | 4%
CCOC(=O)c1cccc(NC(=O)CSc2nc3cc4ccccc4cc3[nH]2)c1 | · | · | 23µM* | · | ? | 3%
CCOC(=O)[C@@H]1[C@H]2COc3cc(OC)ccc3[C@@H]2N2C(=O)N(c3ccc(Br)cc3)C(=O)[C@]12C | -21 | -6 | ? | -27 | 15µM* | ·
Cc1cc(C)c(C(=O)Nc2cccc(F)c2)c(Cl)n1 | -3 | · | 1% | 0 | -3% | 1%
CN(C(=O)CSc1nc2ccccc2n1Cc1cccc(C(F)(F)F)c1)c1ccccc1 | · | · | 16µM* | · | 18µM* | 6%
O=C(c1ccc(S(=O)(=O)NCC2CCCO2)cc1)N1CCc2ccccc21 (stereo not given) | 8 | -2 | 21µM* | 4 | 21µM* | 7%
O=C(CCN1C(=O)/C(=C\C=C\c2ccccc2)SC1=S)Nc1ccc(C(=O)O)cc1 | -55* | ? | 4% | -13 | -3% | 14µM*
C=CCNC(=O)C(C(=O)OCC)C1CCCCC1 (stereo not given) | -16 | 2 | 2% | 7 | -2% | 2%
O=C(Cn1cc(C(F)(F)F)cc(Cl)c1=O)NCC1COc2ccccc2O1 (stereo not given) | 5 | · | 8% | 1 | 21% | 1%
CCOc1ccc(-c2nnc(-c3ccco3)o2)cc1OCC | ? | -19 | ? | -16 | ? | 4%
O=C(CCCN1C(=O)c2ccccc2C1=O)Nc1nc2ccccc2[nH]1 | 28 | 9 | -20% | -2 | 8% | 6%
CCOC(=O)C1(CC)CC(CSc2nc3ccccc3[nH]2)OC1=O (stereo not given) | 14 | 0 | ? | 9 | ? | 5%
CSCCC(c1nc2ccccc2[nH]1)n1c(=O)c(-c2ccco2)nc2ccccc21 (stereo not given) | ? | -13 | 23µM* | -3 | 12µM* | ·
COCC1=C(C(=O)OC(C)OC(=O)OC(C)C)N2C(=O)[C@@H](NC(=O)/C(=N\OC)c3csc(N)n3)[C@H]2SC1 (stereo not given in full) | 14 | 6 | 1.3µM*! | 0 | 3.3µM*! | ·
N#CC[n+]1cc(-c2ccc(Cl)cc2)n2c1CCC2 | 17 | 4 | 0% | 3 | -5% | 1%
SMILES | IL-1B inflam inh | CtBP-E1A inh | TDP1 cell noCPT | Six1-Eya2 inh | DT40 TDP1 CPT | TDP1 block
CCN(CC)C(=O)c1sc2c(c1C)c(=O)n(Cc1ccccc1)c(=O)n2Cc1cc(C)ccc1C | · | · | ? | · | ? | -1%
O=C(N/N=C/c1ccc2c(c1)OCO2)c1cc(-c2ccc(F)cc2)nc2ccccc12 | -1 | -23 | 9.2µM* | -18 | 15µM* | -1%
CN(C)c1ncnc2c1ncn2C1OC(CO)C(O)C1O (stereo not given) | 35 | -1 | 2.9µM* | 8 | 2.9µM* | 0%
Cc1ccccc1NC(=O)c1ccco1 | 10 | -6 | 10% | 1 | -3% | ·
COc1ccc(CCC(=O)O)cc1 | · | · | -2% | · | -4% | ·
FC(F)(F)c1nc(-c2cccs2)ncc1-c1nnnn1-c1ccc(Cl)cc1 | -27 | 1 | 2.9µM* | -2 | 4.1µM* | 4%
COc1ccc(CCNC(=O)c2cc(-c3ccc(C)cc3O)n[nH]2)cc1OC | 10 | 8 | 21µM* | -2 | ? | 2%
COc1cccc(NC(=O)Nc2cccc(-c3cn4cccnc4n3)c2)c1 | · | · | · | · | · | 1%
O=C1CCC(O)CCN1CCSc1ccccc1 (stereo not given) | 4 | 6 | -2% | 2 | -4% | ·
Cc1cc(C)n(-c2ccc(C(=O)Nc3cccc(S(=O)(=O)N4CCCC4)c3)cc2)n1 | 1 | ? | 9.2µM* | ? | 18µM* | 0%
